Results taken from PubChem BioAssay AID651739 (Broad Institute, 2012).
Among all 5,600 compounds or so, about 4,100 (73%) were called active. Inconclusive results (about 4%) are left out. The set was probably picked from earlier hits. These entries were drawn from the full list. Values without a mark were called inactive.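 Rule for the calls: active = mean replicate inhibition above about 95% and at least 55% of replicates individually reaching it (limit read from the data); inconclusive = only one of the two criteria is met; inactive = neither criterion is met.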

Test: blockers of Trypanosoma cruzi growth in host cells – cell-based, NIH3T3 host, beta-gal parasite, luminescence, cherry-pick, confirmation (AID 651739)
Settings: T. cruzi beta-gal in NIH3T3, GalScreen luminescence, 90 h; at 8.35 µM; hits give high values

**Q.** With CC(=O)N(C)C[C@H]1Oc2cc(C#CCN(C)C)ccc2S(=O)(=O)N([C@@H](C)CO)C[C@@H]1C as the compound, how does the inhibition read?
**A.** 95.7% (active)

**Q.** For CCC(=O)N1CCCCN2[C@H](C1)[C@@H](c1ccc(-c3ccc(F)cc3)cc1)[C@@H]2CO, which inhibition is on record?
**A.** 60.2%

**Q.** With C[C@@H]1CCCCO[C@H](CN(C)Cc2ccccc2)[C@H](C)CN([C@H](C)CO)C(=O)c2cc(NS(=O)(=O)c3ccc(Cl)cc3)ccc2O1 as the compound, how does the inhibition read?
**A.** 99.5% (active)

**Q.** For O=C(C1CC1)N1CCCCN2[C@H](CO)[C@H](c3ccc(-c4cccc(F)c4)cc3)[C@H]2C1, which inhibition is on record?
**A.** 99.1% (active)

**Q.** With CCc1cnc(N2[C@H](C#N)[C@H](c3ccc(C4=CCCC4)cc3)[C@@H]2CO)s1 as the compound, how does the inhibition read?
**A.** 106% (active)

**Q.** For C[C@@H](O)C#Cc1ccc([C@@H]2[C@H](CO)N3CCCCN(S(=O)(=O)c4ccccc4)C[C@@H]23)cc1, which inhibition is on record?
**A.** 62.6%

**Q.** With COc1ccc(C#Cc2ccc([C@@H]3[C@@H](CO)N4CCCCN(C(=O)c5ccncc5)C[C@@H]34)cc2)cc1 as the compound, how does the inhibition read?
**A.** 80.6%

**Q.** With N#C[C@@H]1[C@H](c2ccc(C#Cc3cccc(F)c3)cc2)[C@@H](CO)N1C(=O)C1CCCC1 as the compound, how does the inhibition read?
**A.** 103% (active)

**Q.** For CC(C)CC#Cc1ccc2c(c1)O[C@H](CN(C)Cc1cccnc1)[C@H](C)CN([C@@H](C)CO)S2(=O)=O, which inhibition is on record?
**A.** 98.7% (active)

**Q.** For C[C@H]1CN([C@@H](C)CO)C(=O)Cc2cc(NC(=O)Cc3cn(C)c4ccccc34)ccc2O[C@@H]1CN(C)Cc1ccc(C(F)(F)F)cc1, which inhibition is on record?
**A.** 104% (active)

**Q.** For C[C@@H]1CN([C@@H](C)CO)S(=O)(=O)c2ccc(C#CCN(C)C)cc2O[C@H]1CN(C)C(=O)C1CC1, which inhibition is on record?
**A.** 110% (active)

**Q.** Which inhibition does the source give for C[C@@H]1CN([C@H](C)CO)C(=O)c2cc(C#Cc3ccccn3)cnc2O[C@H]1CN(C)Cc1ccccc1 here?
**A.** 102% (active)

**Q.** Which inhibition does the source give for C[C@@H]1CN([C@@H](C)CO)C(=O)c2cc(C#CC3CCCCC3)cnc2O[C@H]1CN(C)S(=O)(=O)c1ccccc1 here?
**A.** 107% (active)

**Q.** With C[C@H](CO)N1C[C@H](C)[C@@H](CN(C)S(=O)(=O)c2ccccc2F)Oc2ncc(C#Cc3ccccc3F)cc2C1=O as the compound, how does the inhibition read?
**A.** 106% (active)

**Q.** With CCC(=O)N1CC[C@@H]2[C@@H](CO)N(C)c3ccc(-c4ccc(F)cc4)cc3[C@@H]21 as the compound, how does the inhibition read?
**A.** 102% (active)

**Q.** Which inhibition does the source give for OC[C@H]1[C@H](c2ccc(-c3cccc(F)c3)cc2)[C@@H]2CN(Cc3cncnc3)CCCCN12 here?
**A.** 82.2%

**Q.** With CCC(=O)N1CC[C@@H]2[C@@H](CO)N(C)c3ccc(-c4cccc(OC)c4)cc3[C@@H]21 as the compound, how does the inhibition read?
**A.** 99.1% (active)

**Q.** For C[C@H]1CN([C@@H](C)CO)C(=O)c2cc(C#CC3CCCCC3)cnc2O[C@H]1CN(C)S(=O)(=O)c1ccccc1, which inhibition is on record?
**A.** 108% (active)

**Q.** For COCC(=O)N1CC[C@@H]2[C@@H](CO)Nc3ccc(-c4cccc(C#N)c4)cc3[C@@H]21, which inhibition is on record?
**A.** 111% (active)

**Q.** For OC[C@@H]1[C@H](c2ccc(C#CC3CC3)cc2)[C@@H]2CN(CCC(F)(F)F)CCCCN12, which inhibition is on record?
**A.** 105% (active)

**Q.** For Cc1cc(C(=O)Nc2cccc3c2O[C@@H](CN(C)Cc2ccc(C(=O)Nc4ccccc4N)cc2)[C@H](C)CN([C@@H](C)CO)C3=O)n(C)n1, which inhibition is on record?
**A.** 105% (active)

**Q.** Which inhibition does the source give for C[C@@H]1CN([C@@H](C)CO)C(=O)c2cc(NC(=O)Cc3ccccc3)ccc2O[C@@H]1CN(C)Cc1ccc(Oc2ccccc2)cc1 here?
**A.** 99.9% (active)

**Q.** Which inhibition does the source give for C[C@H]1CCCCO[C@H](CN(C)Cc2ccc(C(F)(F)F)cc2)[C@@H](C)CN([C@@H](C)CO)C(=O)c2cc(NC(=O)C3CCCCC3)ccc2O1 here?
**A.** 100% (active)

**Q.** With COc1ccc(S(=O)(=O)Nc2ccc3c(c2)C(=O)N([C@@H](C)CO)C[C@H](C)[C@@H](CN(C)Cc2ccc(C(F)(F)F)cc2)O3)cc1 as the compound, how does the inhibition read?
**A.** 88.7%

**Q.** For C[C@H]1CN([C@@H](C)CO)C(=O)c2cccc(NS(=O)(=O)c3cn(C)cn3)c2O[C@@H]1CN(C)CC1CCCCC1, which inhibition is on record?
**A.** 46.2%

**Q.** For C[C@H](CO)N1C[C@H](C)[C@H](CN(C)S(=O)(=O)c2ccccc2)Oc2ncc(-c3cccc(C(F)(F)F)c3)cc2C1=O, which inhibition is on record?
**A.** 108% (active)

**Q.** For COc1ccc(-c2ccc([C@H]3[C@H]4CN(C(=O)c5ccc6c(c5)OCO6)CCCCN4[C@H]3CO)cc2)cc1, which inhibition is on record?
**A.** 106% (active)

**Q.** For C[C@@H]1CCCCO[C@H](CN(C)C(=O)NC2CCCCC2)[C@H](C)CN([C@H](C)CO)C(=O)c2cc(NC(=O)Nc3ccc(F)cc3)ccc2O1, which inhibition is on record?
**A.** 97.3% (active)

**Q.** Which inhibition does the source give for COc1cccc(S(=O)(=O)N2C[C@@H](O)COC[C@@H]3O[C@H](CC(=O)Nc4ccccc4)CC[C@H]32)c1 here?
**A.** 62.3%

**Q.** For Cc1noc(C)c1S(=O)(=O)N(C)C[C@H]1Oc2ccc(N(C)C)cc2CC(=O)N([C@H](C)CO)C[C@@H]1C, which inhibition is on record?
**A.** -37.8%

**Q.** For O=C(c1cccnc1)N1CCCCN2[C@@H](CO)[C@H](c3ccc(C#Cc4ccccc4)cc3)[C@@H]2C1, which inhibition is on record?
**A.** 112% (active)

**Q.** For CC(C)C#Cc1ccc([C@H]2[C@H](CO)N3CCCCN(C(=O)NC(C)C)C[C@@H]23)cc1, which inhibition is on record?
**A.** 103% (active)

**Q.** For C[C@H](CO)N1C[C@H](C)[C@H](CN(C)C(=O)C2CCCCC2)Oc2ncc(C#Cc3cccc(F)c3)cc2C1=O, which inhibition is on record?
**A.** 102% (active)

**Q.** Which inhibition does the source give for C[C@@H]1CN([C@H](C)CO)C(=O)c2cc(/C=C/c3ccccc3)cnc2O[C@@H]1CN(C)Cc1ccncc1 here?
**A.** 86.1%

**Q.** With O=S(=O)(Cc1ccccc1)N1CCCCN2[C@@H](CO)[C@@H](c3ccc(-c4ccc(F)cc4)cc3)[C@@H]2C1 as the compound, how does the inhibition read?
**A.** 96.2% (active)

**Q.** Which inhibition does the source give for C[C@H]1CN([C@@H](C)CO)C(=O)Cc2cc(NC(=O)Cc3cn(C)c4ccccc34)ccc2O[C@@H]1CN(C)Cc1ccccc1 here?
**A.** 77.4%

**Q.** With C[C@@H]1CN([C@H](C)CO)S(=O)(=O)c2ccc(C3=CCCC3)cc2O[C@H]1CN(C)Cc1ccccc1F as the compound, how does the inhibition read?
**A.** 99.3% (active)

**Q.** For Cc1ccc(S(=O)(=O)Nc2ccc3c(c2)C(=O)N([C@@H](C)CO)C[C@@H](C)[C@H](CN(C)C(=O)Nc2cccc4ccccc24)OCCCC[C@H](C)O3)cc1, which inhibition is on record?
**A.** 97.1% (active)

**Q.** Which inhibition does the source give for C[C@H]1CN([C@@H](C)CO)S(=O)(=O)c2ccc(C#CC3CCCC3)cc2O[C@@H]1CN(C)C(=O)c1cccc(F)c1 here?
**A.** 96.6% (active)

**Q.** For O=C(CN1CCOCC1)N1CCCCN2[C@H](CO)[C@H](c3ccc(-c4ccccc4)cc3)[C@@H]2C1, which inhibition is on record?
**A.** 73.7%

**Q.** Which inhibition does the source give for CNC[C@@H]1Oc2cc(C#CCC3CCCC3)ccc2S(=O)(=O)N([C@H](C)CO)C[C@H]1C here?
**A.** 95% (active)

**Q.** With CCCNC(=O)N(C)C[C@@H]1Oc2ncc(C#Cc3ccccc3F)cc2C(=O)N([C@@H](C)CO)C[C@H]1C as the compound, how does the inhibition read?
**A.** 112% (active)

**Q.** With C[C@H]1CN([C@@H](C)CO)C(=O)CCCn2cc(nn2)CO[C@H]1CN(C)C(=O)c1ccccc1 as the compound, how does the inhibition read?
**A.** 103% (active)

**Q.** Which inhibition does the source give for O=C(CN1CCOCC1)N1CCCCN2[C@@H](CO)[C@H](c3ccc(-c4ccccc4)cc3)[C@@H]2C1 here?
**A.** 81.6%

**Q.** Which inhibition does the source give for C[C@@H]1CN([C@@H](C)CO)C(=O)c2cc(NC(=O)C3CCCCC3)ccc2O[C@@H](C)CCCCO[C@H]1CN(C)Cc1ccncc1 here?
**A.** 97.3% (active)

**Q.** For COc1ccc(NC(=O)Nc2ccc3c(c2)C(=O)N([C@H](C)CO)C[C@H](C)[C@H](CN(C)S(=O)(=O)c2ccc(Cl)cc2)OCCCC[C@H](C)O3)cc1, which inhibition is on record?
**A.** 104% (active)

**Q.** Which inhibition does the source give for COc1ccccc1-c1ccc2c(c1)O[C@@H](CN(C)C)[C@H](C)CN([C@H](C)CO)S2(=O)=O here?
**A.** 22.8%

**Q.** Which inhibition does the source give for O=C(Nc1cc(Cl)cc(Cl)c1)N[C@H]1CC[C@@H](CCNS(=O)(=O)c2cccc(F)c2)O[C@H]1CO here?
**A.** 113% (active)

**Q.** For C[C@@H]1CCCCO[C@@H](CN(C)CC2CC2)[C@H](C)CN([C@H](C)CO)C(=O)c2cc(NC(=O)C3CCCCC3)ccc2O1, which inhibition is on record?
**A.** 99.2% (active)

**Q.** For COc1ccc(NC(=O)N(C)C[C@H]2OCCCC[C@H](C)Oc3ccc(NC(=O)Nc4ccc(C(F)(F)F)cc4)cc3C(=O)N([C@@H](C)CO)C[C@@H]2C)cc1, which inhibition is on record?
**A.** 103% (active)

**Q.** For Cc1ccc(S(=O)(=O)N(C)C[C@@H]2Oc3ncc(-c4cc5ccccc5o4)cc3C(=O)N([C@H](C)CO)C[C@@H]2C)cc1, which inhibition is on record?
**A.** 105% (active)

**Q.** With CCCC#Cc1ccc2c(c1)O[C@H](CN(C)C(=O)CC)[C@@H](C)CN([C@H](C)CO)S2(=O)=O as the compound, how does the inhibition read?
**A.** 99.3% (active)

**Q.** Which inhibition does the source give for C[C@@H]1CN([C@@H](C)CO)S(=O)(=O)c2ccc(C#Cc3ccc(F)cc3)cc2O[C@H]1CN(C)C(=O)NC1CCCC1 here?
**A.** 105% (active)

**Q.** With C[C@H](CO)N1C[C@H](C)[C@H](CN(C)C(=O)Nc2cccc3ccccc23)Oc2ncc(C#Cc3ccccc3)cc2C1=O as the compound, how does the inhibition read?
**A.** 99.9% (active)

**Q.** Which inhibition does the source give for Cc1ccc(-c2ccc([C@H]3[C@H](CO)N4CCCCN(Cc5cncnc5)C[C@@H]34)cc2)cc1 here?
**A.** 102% (active)
